According to PubChem BioAssay (NCATS):
Records with an inconclusive call do not appear. The source made the active and inactive calls. Calls come from the whole dose curve; as a rule, active = well fitted curve in the direction sought with a large enough effect; inconclusive = small, poorly fitted or top-dose-only effect, or another doubt; inactive = no such curve, though single readings can be large; an effect the other way counts as inactive or inconclusive.

Experiments:
[1] = molecular target: Glutathione peroxidase 1 (Homo sapiens) (UniProt P07203); assay: Primary qHTS Assay for Inhibitors of Recombinant Selenoprotein Glutathione Peroxidase 1 (GPX1) (AID 1845191); settings: recombinant GPX1, GR-coupled NADPH fluorescence, 15 min; series mostly up to 27.7 µM; note: nearly all actives have a fitted effect of over 65% in size; for activity, negative = inhibition: % is set by controls: 0 for no effect and ±100 for the full control effect
Method in brief: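 Recombinant GPX1 (10 nM final) was preincubated with compound for 30 min at room temperature, then reacted with 1 mM GSH, 0.5 mM CHP, 0.5 mM NADPH and 100 nM glutathione reductase; NADPH fluorescence (340/450 nm) was read at 0 and 15 min.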

[2] = molecular target: Phospholipid hydroperoxide glutathione peroxidase GPX4 (Homo sapiens) (UniProt P36969); assay: Primary qHTS Assay for Inhibitors of Recombinant Selenoprotein Glutathione Peroxidase 4 (GPX4) (AID 1845192); settings: recombinant GPX4, GR-coupled NADPH fluorescence, 15 min; series mostly up to 27.8 µM; note: % is set by controls: 0 for no effect and ±100 for the full control effect; nearly all actives have a fitted effect of over 65% in size
Method in brief: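 GR-coupled readout: 100 nM GR, 1 mM GSH, 0.5 mM NADPH; NADPH fluorescence (ex 340/em 450 nm) read at t=0 and after 15 min RT. GPX4 200 nM, preincubated 30 min with compound; substrate 0.5 mM CHP.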

[3] = molecular target: Luciferin 4-monooxygenase (Photinus pyralis) (UniProt P08659); assay: Primary firefly luciferase (FLuc) qHTS assay for identification of artifact compounds. (AID 1845220); settings: purified firefly luciferase, luminescence, 5 min; series mostly up to 54.1 µM; note: nearly all actives have a fitted effect of over 60% in size;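 for activity change, negative = inhibition: plate controls were DMSO vehicle for no effect and no enzyme for full effect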
Method in brief: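 In this counter-screen for luciferase artifacts, test compounds met substrate (10 uM each luciferin and ATP) before 10 nM enzyme started the reaction. Light output was measured 5 min later.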

[4] = Primary fluorescence-based thiol-reactive (MSTI) qHTS assay for identification of artifact compounds. (AID 1845221); settings: MSTI thiol-reactivity probe, 1 h; series mostly up to 53.8 µM;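 note: thiol-reactive compounds lower the probe fluorescence signal; nearly all actives have a fitted effect of over 65% in size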
Method in brief: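 Curve-fitted percent inhibition (4-parameter Hill) derived from fluorescence, Ex 525/Em 598 nm, scaled with Acetyl-MSTI and MSTI; 1 h incubation at room temperature.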

[5] = system: Nanoluciferase (engineered Oplophorus gracilirostris luciferase); assay: Primary Nanoluciferase (NLuc) qHTS assay for identification of artifact compounds. (AID 1845222); settings: NLuc-conditioned medium, Nano-Glo luminescence, 5 min; series mostly up to 54.1 µM;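 note: NLuc secreted into diluted conditioned medium of S16 cells; 0% = DMSO and -100% = no enzyme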
Method in brief: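 Using secreted nanoluciferase in S16 culture medium (0.22 um filtered, 1:55 dilution), compounds were preincubated 15 min at RT. Signal was generated with Nano-Glo reagent (1:100) over 5 min.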

Chain of Glutathione peroxidase 1 (Homo sapiens) (P07203 whole entry, looked up): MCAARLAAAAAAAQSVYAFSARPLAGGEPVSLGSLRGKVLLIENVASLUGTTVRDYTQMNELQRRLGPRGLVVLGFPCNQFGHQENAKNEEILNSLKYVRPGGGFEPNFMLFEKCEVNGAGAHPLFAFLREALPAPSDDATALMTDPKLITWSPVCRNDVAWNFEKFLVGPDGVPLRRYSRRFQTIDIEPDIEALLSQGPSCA
Chain of Phospholipid hydroperoxide glutathione peroxidase GPX4 (Homo sapiens) (P36969 whole entry, looked up): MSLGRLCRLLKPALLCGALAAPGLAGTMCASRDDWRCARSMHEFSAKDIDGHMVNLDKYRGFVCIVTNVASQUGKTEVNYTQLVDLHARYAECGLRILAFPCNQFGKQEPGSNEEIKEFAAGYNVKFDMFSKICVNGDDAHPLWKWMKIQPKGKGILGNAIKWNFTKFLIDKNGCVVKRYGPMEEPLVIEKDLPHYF

CC(C)C1CCC(CO)=CC1/C=C(\CO)C(=O)OCC1(O)CCC(C(C)C)C2C=C(C(=O)O)COC(=O)C21 (stereo not given)
inactive: Potency [1] | Potency [2] | Potency [3] | Potency [4] | Potency [5]

C=C1C(=O)OC2CC(COC(=O)C(C)C)=C(C(C)CCCOC(C)=O)[C@@H](OC(C)=O)C12 (stereo not given in full)
inactive: Potency [1] | Potency [2] | Potency [3] | Potency [4] | Potency [5]

C[C@@H]1O[C@@H](O[C@@H]2[C@@H](O)[C@H](O[C@H]3[C@H](O[C@H]4CC[C@@]5(C)C(CC[C@]6(C)C5CC=C5[C@@H]7CC(C)(C)CC[C@]7(C(=O)O[C@@H]7O[C@H](CO)[C@@H](O)[C@H](O)[C@H]7O)CC[C@]56C)C4(C)C)O[C@H](C(=O)O)[C@@H](O)[C@@H]3O)OC[C@H]2O)[C@H](O)[C@H](O)[C@H]1O (stereo not given in full)
inactive: Potency [1] | Potency [2] | outcome [3] inactive [at 11.6 µM] | activity change, negative = thiol reactive [4] 351% [at 11.5 µM] | activity, negative = inhibition [5] 2.29% [at 11.6 µM]

CCOc1ncc(S(=O)(=O)N2CCN(CC)CC2)cc1-c1nc2c(CC)n(CCOC)nc2c(=O)[nH]1
inactive: Potency [1] | Potency [2] | Potency [3] | Potency [4] | Potency [5]

CC1(C)CC2C3=CCC4[C@@]5(C)CC[C@H](OC6OCC(O)C(OC7OC(CO)C(O)C(O)C7O)C6O)C(C)(C)C5CC[C@@]4(C)[C@]3(C)C[C@H](O)[C@@]2(CO)[C@H](OC(=O)c2ccccc2)C1 (stereo not given in full)
inactive: Potency [1] | Potency [2] | activity change, negative = inhibition [3] -8.37% [at 11.6 µM] | activity change, negative = thiol reactive [4] 159% [at 11.5 µM] | activity, negative = inhibition [5] -2.24% [at 11.6 µM]
